Bioassay records (PubChem BioAssay)
BL2 CD40 inh: CD40 pathway inhibition in BL2 cells | inhibition, % at 10 µM | BL2 NF-kB luciferase reporter, CD40L-induced, 4 h | 83,000 tested, 0.94% active;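 active = mean inhibition of at least 50% with a set share of replicates also reaching that level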;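 note: 0% = neutral control wells and 100% = IKK inhibitor VII at 50 µM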
Numbers without * were called inactive; [ ] = another dose, or the depositor's remark. The sample as a whole holds a higher share of hits than the screen did.

SMILES | BL2 CD40 inh
COc1ccc2c3c([nH]c2c1)[C@H](CO)N(C(=O)Nc1cccc(F)c1)CC31CCN(S(=O)(=O)c2cccc(C)c2)CC1 | 80*[25 µM]
CC(C)(C)n1nc(-c2cccc3ccccc23)c2c(N)ncnc21 | 16[25 µM]
CCNC(=O)c1cc2c(c(-c3cccc(-c4cc5ccccc5o4)c3)n1)[C@@H](CCO)N(C(=O)NC(C)C)C2 | -23
O=C(NC1CCCCC1)[C@H]1[C@H](CO)[C@H]2Cn3c(cccc3=O)[C@@H]1N2CC1CCCC1 | -6
COc1ccc2oc(C(=O)NCC(c3ccco3)N(C)C)c(C)c2c1 (stereo not drawn) | 1
Cc1ccc(OCC(=O)N2CCc3ccccc3C2)cc1C | -13
C[C@@H]1CN(C)C(=O)c2cc(N(C)C)ccc2O[C@H]1CN(C)S(C)(=O)=O | 1
Cc1ccccc1S(=O)(=O)N(C)C[C@H]1OCc2ccccc2-c2ccccc2C(=O)N([C@@H](C)CO)C[C@@H]1C | 13
Cc1cc(C(=O)COC(=O)c2cccn2C)c(C)n1Cc1ccco1 | 57*
CC[N+]1(C)CCC(O)(c2ccc(OC)cc2)C(C(=O)c2ccc(OC)cc2)C1 (stereo not drawn) | 97*
N#Cc1cccc(-c2ccc(C3[C@H]4CNC[C@@H]3N4S(=O)(=O)c3cccc(F)c3)cc2)c1 (stereo partly drawn) | -7
O=C(C[C@@H]1C[C@H]2c3cc(NC(=O)NC4CCCC4)ccc3O[C@H]2[C@@H](CO)O1)NCc1cccnc1 | 3
O=C(Nc1ccccc1)N1CC(=O)N2[C@H](CO)[C@@H](c3ccc(C#CC4CCCCC4)cc3)[C@H]2C1 | 54*[25 µM]
CN(C)[C@@H]1CCc2[nH]c3ccc(NC(=O)c4ccc(F)cc4)cc3c2C1 | -26[25 µM]
COc1c(C(=O)Nc2ccc(Cc3ccncc3)cc2)ccc2ccccc12 | -25
O=C(CCN1CCCCC1)N[C@H]1CC[C@@H](CC(=O)N2CCC(Cc3ccccc3)CC2)O[C@@H]1CO | -5[25 µM]
N#C[C@@H]1[C@H](c2ccccc2C2=CCCCC2)[C@H](CO)N1C(=O)Nc1ccccc1F | 22[25 µM]
COc1ccc(CC(=O)OCC(=O)NCc2ccco2)cc1 | 5
O=C1Nc2ccccc2OCc2cn(nn2)CC[C@H]1Cc1ccc(-c2ccccc2)cc1 | -11[25 µM]
CN1C(=O)c2cc(NC(=O)Nc3ccccc3F)ccc2OC[C@@H]2O[C@@H](CC(=O)NCCc3ccncc3)CC[C@H]21 | -9[25 µM]
CCCn1c(=O)c2ccccc2n2c(SCCOc3ccccc3)nnc12 | -3
COc1ccccc1CN(C)C[C@@H]1OCc2ccccc2-c2ccccc2C(=O)N([C@H](C)CO)C[C@@H]1C | -3[25 µM]
CC(=O)NC(CC(C)C)C(=O)NC(Cc1ccccc1)C(=O)CCl (stereo not drawn) | -3
O=[N+]([O-])c1ccc(S(=O)Cc2ccccc2)c([N+](=O)[O-])c1 (stereo not drawn) | 106*
C[C@H](NC(=O)[C@H]1[C@H](CO)[C@H]2Cn3c(ccc(-c4ccncc4)c3=O)[C@H]2N1C)c1ccccc1 | 4[25 µM]
SMILES | BL2 CD40 inh
CC(=NNC(=S)N1CC2CCC(CC2)C1)c1cccc(C)n1 | -20
CC(C)(C)[S@@](=O)N1Cc2cc(C(=O)NCCN3CCCC3)nc(-c3cccc(-c4cccc(C#N)c4)c3)c2[C@H]1CCO | 9
C[C@H](CO)N1C[C@H](C)[C@H](CN(C)S(C)(=O)=O)Oc2c(NC(=O)C3CCCCC3)cccc2C1=O | 12[25 µM]
CC(=NNc1nc2ccccc2o1)c1ncccn1 | 80*
CC(C)CC(NC(=O)N1CCCCCC1)C(=O)NC(Cc1cn(C)c2ccccc12)C(=O)NC(Cc1ccccn1)C(=O)O (stereo not drawn) | -1[25 µM]
c1cc2c(cc1C1=Nn3c(nnc3C3CCCCC3)SC1)OCO2 | 8
Cc1nn(-c2ccccc2)nc1-c1nnc(-c2cccc3ccccc23)o1 | -2
C/C(=C/c1ccc(C(=O)O)cc1)c1ccc2c(c1)C(C)(C)CCC2(C)C | 11[25 µM]
COCCNC(=O)C[C@@H]1CC[C@@H]2[C@@H](COc3ccc(NS(=O)(=O)c4ccc(Cl)cc4)cc3C(=O)N2C)O1 | -10[25 µM]
C[C@H](CO)N1C[C@H](C)[C@@H](CN(C)Cc2ccc(Oc3ccccc3)cc2)Oc2c(NC(=O)CCC(F)(F)F)cccc2C1=O | 70*[25 µM]
C[C@@H]1CN([C@H](C)CO)C(=O)CCCn2cc(nn2)CO[C@@H]1CN(C)Cc1ccncc1 | -2
OC(COc1ccc(-c2ccccc2)cc1)CN1CCCCC1 (stereo not drawn) | -18
O=C(Cc1ccncc1)N1CC(=O)N2[C@H](CO)[C@H](c3ccc(Br)cc3)[C@@H]2C1 | 0[25 µM]
COCC(=O)N1CCCCN2[C@@H](CO)[C@H](c3ccc(-c4cccc(C)c4)cc3)[C@@H]2C1 | -7[25 µM]
CCCCC(=O)Nc1ccc(Cl)cc1F | -11
C[C@@H]1CN([C@@H](C)CO)C(=O)c2c(c3ccccc3n2C)-c2ccccc2CO[C@H]1CN(C)Cc1cccc(C(F)(F)F)c1 | 78*[25 µM]
O=C(Nc1ccccc1F)N1C[C@H]2[C@@H](c3ccccc31)[C@H](CO)N2C(=O)c1ccccc1F | -9[25 µM]
O=C(Nc1cccc(F)c1)N1C[C@@H]2N[C@H](C1)C2c1ccc(-c2ccccc2F)cc1 (stereo partly drawn) | -1
Cc1ccc(OCCn2cnc3c(N)ncnc32)cc1 | 84*
COc1ccc(C#Cc2ccc([C@H]3[C@@H](CO)N4C(=O)CN(C(=O)c5ccc(F)cc5)C[C@H]34)cc2)cc1 | 0[25 µM]
OC[C@H]1Nc2ccc(C#Cc3ccc(F)cc3)cc2[C@H]2[C@@H]1CCN2Cc1ccc2c(c1)OCO2 | 0[25 µM]
CC(C)CC#Cc1ccc([C@H]2[C@@H](CO)N3C(=O)CN(C(=O)NC4CCCC4)C[C@H]23)cc1 | 2
CC(C)C(=O)NC(c1ccc([N+](=O)[O-])cc1)c1c(O)ccc2ccccc12 (stereo not drawn) | 11
Cc1noc(C)c1S(=O)(=O)Nc1ccc2c(c1)C(=O)N([C@H](C)CO)C[C@@H](C)[C@H](CN(C)C(=O)Nc1cccc3ccccc13)OCCCC[C@@H](C)O2 | 75*[25 µM]
CC(C)CCCCCCCCCCCCC(=O)NCC(=O)NC1C(O)C(O)C(Nc2ncnc3nc[nH]c23)OC1C(O)CO (stereo not drawn) | 104*
SMILES | BL2 CD40 inh
c1ccc(-c2noc(-c3ccc4ccccc4c3)n2)nc1 | 105*
COC(=O)c1ccc(CSc2nnnn2C)o1 | 6
CN([NH2+][O-])c1cc(O)ccc1O | -25[25 µM]
Cc1nonc1C(=O)N/N=C/c1ccc([N+](=O)[O-])o1 | -6
COc1ccc2c3c(n(C)c2c1)[C@@H](CO)N(C(=O)Nc1ccc(F)cc1)CC31CCN(S(=O)(=O)c2cccc(C)c2)CC1 | 30[25 µM]
N#C[C@H]1[C@H](c2ccc(C#Cc3ccccc3F)cc2)[C@H](CO)N1C(=O)C1CCC1 | -3
CN(C)C(=O)c1ccc(-c2ccc3c(c2)[C@@H]2[C@@H](CCN2C(=O)C2CC2)[C@H](CO)N3C)cc1 | 0
CC(=O)N(C)C[C@@H]1Oc2ccc(N)cc2C(=O)N(C)C[C@H]1C | 5
